High-throughput results as filed in PubChem BioAssay.
MCL1 BIM primary: inhibitors of human MCL1 binding to BIM-BH3 peptide. Q07820. GST-MCL1 / FITC-Bim-BH3 fluorescence polarization. inhibition, % at 10.9 µM. hit rate 0.68% among 320,000;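 active means inhibition above the mean inhibition of all tested compounds plus 3 SD, set per campaign, cut at about 40% in these data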;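 further: 0% = DMSO wells and 100% = unlabeled Bim-BH3 peptide control; higher means more loss of mP so more displacement of Bim peptide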
Mcl-1 Bim block: human Bim-Mcl-1 interaction inhibition; Q07820; Bead-based flow cytometry, Bim peptide-Mcl-1 binding; inhibition, % at 10 µM; hit rate 0.1% among 190,000; AID 1009; in the data active means inhibition above about 40%;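 further: 0% = no compound tracer wells and 100% = peptide blocker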
Mcl1-Bid inh: disrupts binding of human Mcl-1 to Bid peptide | TR-FRET Mcl-1/Bid-Dy647 peptide binding, 1536-well | inhibition, % at 21.7 µM | hit rate 0.97% among 220,000 | AID 1021;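 active means compounds that cut the binding signal by more than half at the single screening dose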;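 further: His-tagged Mcl-1 with europium anti-His antibody binding Bid BH3 peptide; 0% = Mcl-1 plus peptide wells and 100% = peptide-only wells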
GLD-1 RNA inh: GLD-1-TGE RNA interaction inhibition (C. elegans); inhibition, % at 5.96 µM; purified GLD-1 + fluorescein TGE RNA, fluorescence polarization; hit rate 0.44% among 320,000; AID 2280;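 active means percent inhibition above a per-plate cutoff, the plate mean of test compounds plus 3 SD, cut at about 30% in these data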;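 further: 0% = DMSO wells with GLD-1 and probe and 100% = wells lacking GLD-1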
Target sequence (Q17339 whole entry, looked up): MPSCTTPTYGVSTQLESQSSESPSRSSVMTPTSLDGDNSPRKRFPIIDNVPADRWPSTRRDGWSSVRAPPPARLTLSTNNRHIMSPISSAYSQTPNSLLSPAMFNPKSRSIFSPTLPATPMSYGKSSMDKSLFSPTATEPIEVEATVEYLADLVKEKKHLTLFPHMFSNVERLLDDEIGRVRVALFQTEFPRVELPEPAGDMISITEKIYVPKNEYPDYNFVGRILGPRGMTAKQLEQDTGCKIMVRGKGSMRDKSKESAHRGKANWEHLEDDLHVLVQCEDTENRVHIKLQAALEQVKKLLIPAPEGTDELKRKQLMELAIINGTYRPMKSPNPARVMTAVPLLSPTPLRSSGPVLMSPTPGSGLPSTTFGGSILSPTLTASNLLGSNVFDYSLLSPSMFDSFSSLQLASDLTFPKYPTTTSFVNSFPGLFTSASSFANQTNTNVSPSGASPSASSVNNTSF
BCLXL inh: inhibitors of human Bcl-xL | inhibition, % at 10.9 µM | GST-Bcl-xL / FITC-Bim BH3 peptide fluorescence polarization | Q07817 | AID 2129 | hit rate 0.7% among 320,000;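 active means inhibition above the mean of all tested compounds plus 3 SD, cutoff set per campaign, cut at about 30% in these data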;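 further: 0% = DMSO wells and 100% = unlabeled Bim-BH3 peptide competitor; inhibitors lower millipolarization by displacing the labeled peptide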
Target sequence (Q07817 whole entry, looked up): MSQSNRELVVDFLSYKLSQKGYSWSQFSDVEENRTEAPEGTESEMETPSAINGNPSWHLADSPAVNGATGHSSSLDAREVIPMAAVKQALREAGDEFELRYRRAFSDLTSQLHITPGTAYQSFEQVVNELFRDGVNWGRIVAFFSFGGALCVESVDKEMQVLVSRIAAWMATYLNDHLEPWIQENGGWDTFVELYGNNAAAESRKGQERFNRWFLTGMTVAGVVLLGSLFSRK
Mcl1 Noxa PPI: Mcl-1/Noxa interaction inhibition | Q07820 | TR-FRET Mcl-1/Noxa peptide binding, 2 h | inhibition, % at 21.7 µM | hit rate 1.5% among 220,000;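 active means compounds that cut the protein-peptide binding signal by more than 50% relative to plate controls in a single-dose test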;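 further: His-tagged Mcl-1 with rhodamine Noxa BH3 peptide and terbium anti-His antibody; 0% = Mcl-1 plus Noxa peptide wells and 100% = peptide-only wells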
* = called active by the depositor; . = no result given. Shown are actives, neighbours in structure and some others; about 2.3% of the full set was active somewhere.

SMILES	MCL1 BIM primary	Mcl-1 Bim block	Mcl1-Bid inh	GLD-1 RNA inh	BCLXL inh	Mcl1 Noxa PPI
CSCc1c(C(=O)OCC(=O)NC2CCCCC2)oc2ccccc12	-1.6	.	.	3.3	-1.4	.
Cc1cccc[n+]1C1C(c2ccccc2)C(C#N)=C(C(=C=[N-])C#N)NC1(O)C1CC1 (configuration not stated)	32.6	0.0	-53.9	18.4	43.6*	22.3
O=C(Cc1cccs1)N=Nc1c(O)[nH]c2ccccc12	7.7	.	-52.0	0.1	5.6	7.8
COc1ccc2c(=O)c3c(=O)n(Cc4ccco4)c(-c4ccco4)nc3oc2c1	25.6	0.0	-3.4	4.5	22.2	69.8*
CC(C)(CO)CNC(=O)CCc1nnc(-c2ccc(-c3ccccc3)cc2)o1	-0.1	.	.	3.7	-0.7	.
CCn1cc(S(=O)(=O)Nc2ccc(Cl)cc2F)cn1	1.3	.	.	2.6	4.4	.
COc1ccc(CNC(=O)COC(=O)c2ccc(F)c(S(=O)(=O)N3CCOCC3)c2)cc1	.	.	.	13.1	.	.
CCCOC(=O)C1=C(C)N(C)C(=O)NC1c1cc2c(cc1[N+](=O)[O-])OCO2 (configuration not stated)	45.2*	1.0	-41.8	15.3	42.5*	29.8
O=C(Nc1ccc2nc(-c3ccco3)c(-c3ccco3)nc2c1)NC1CC1	.	21.0	29.2	.	.	102.3*
O=c1oc2cc(O)c(Cl)cc2c2ccccc12	-2.2	-1.0	-60.8	9.2	3.0	53.8*
O=C1CCN(Cc2ccccc2)C=C1c1ccc(Br)cc1	.	.	.	2.2	.	.
Cc1ccc(C(=O)ONc2ccc(N=NC(=O)c3ccccc3O)cc2)cc1	8.4	3.0	101.5*	10.2	4.6	81.0*
O=C(c1ccccc1)N1CCC(c2nc(-c3ccc(S(=O)(=O)N4CCOCC4)cc3)no2)CC1	3.0	-1.0	-23.5	7.7	1.9	28.5
COCCCn1c(=O)c2sccc2n2c(CCCC(=O)NCc3ccc(OC)cc3)nnc12	-7.3	.	.	-10.9	4.8	.
Cc1ccc(S(=O)(=O)N(C(=O)c2ccncc2)c2ccc(OC(=O)c3ccncc3)c3ccccc23)cc1	-2.2	-9.0	-38.0	8.0	-1.9	59.3*
COc1ccc(-c2cc(-c3ccco3)[nH]c(=O)c2C#N)cc1OC	46.3*	.	-7.4	15.8	46.3*	15.0
O=C(N=Nc1c(O)[nH]c2ccccc12)c1cc(-c2ccc(F)cc2)n[nH]1	6.9	-2.0	37.1	10.3	5.7	52.0*
Cc1cc(NC2CCCCC2)nc(-c2ccccc2O)n1	4.8	-3.0	51.6*	-1.9	4.3	27.6
CCN1C/C(=C/c2sccc2C)c2nc3ccccc3c(C(=O)O)c2C1	10.4	.	-14.0	11.5	16.4	17.6
CC(=O)Nc1ccc(S(=O)(=O)N2C(C)CCCC2C)cc1 (configuration not stated)	10.6	.	.	-4.3	9.1	.
C=CCOC(=O)C(=O)/C=C/c1c(C)n(C)n(-c2ccccc2)c1=O	5.2	0.0	-8.6	3.9	3.7	-10.6
C/C(N)=C(/C#N)C(=O)CSc1nc2cc(Cl)ccc2s1	4.7	-2.0	-13.0	4.0	4.1	53.1*
CCSc1ccccc1C(=O)NCc1ccc(S(N)(=O)=O)cc1	11.8	-3.0	-4.9	2.8	-2.5	52.5*
Cc1cccc(C)c1NC(=O)CNC(=O)c1c(-c2ccccc2)noc1C	-4.7	.	.	2.0	1.8	.
Cc1ccccc1-n1c(SCC(=O)N/N=C/C=C/c2ccccc2[N+](=O)[O-])nc2ccccc2c1=O	-8.7	-1.0	-0.4	5.0	-1.2	63.1*
SMILES	MCL1 BIM primary	Mcl-1 Bim block	Mcl1-Bid inh	GLD-1 RNA inh	BCLXL inh	Mcl1 Noxa PPI
COc1ccc2nc(Nc3nc(CSc4nc5ccccc5[nH]4)cc(=O)[nH]3)nc(C)c2c1	5.1	-4.0	55.8*	1.7	4.2	-112.5
Cc1cccn2c(=O)c3cc(C(=O)NCCCn4ccnc4)n(C)c3nc12	46.8*	0.0	-7.8	5.4	44.4*	30.7
CCN(Cc1nc2ccccc2c(=O)[nH]1)C(=O)CN1C(=O)NC2(CCCCC2C)C1=O (configuration not stated)	2.3	.	.	5.8	4.9	.
COc1ccc(OC)c(C2=NS(=O)(=O)N(C)C(C(=O)NCc3ccco3)=C2)c1	-7.9	.	.	6.1	-1.0	.
Cc1cc(C)cc(-c2nnc(SCC(=O)c3ccc4c(c3)OCCO4)o2)c1	-3.5	-1.0	-3.0	5.4	0.5	-10.9
COc1ccc(NC(=O)c2ccccc2NS(C)(=O)=O)cc1OC	3.4	-6.0	50.9*	-4.0	1.8	8.0
CN=C(c1ccco1)n1c(=S)nc(-c2ccco2)n(C)c1=S	33.9	-15.0	-10.4	9.3	33.4*	30.1
Cn1c(SCC(=O)N=Nc2c(O)[nH]c3ccccc23)nc2ccccc21	9.9	-7.0	82.9*	-4.8	3.8	41.5
COC(=O)CSc1n[nH]c(-c2cccnc2)n1	5.2	-2.0	-2.1	-0.4	7.6	16.1
Cc1nc(N2CCCCC2)nc(N2CCCCC2)c1C=O	-3.0	-2.0	0.6	-6.1	-0.6	4.6
[O-]c1c[n+](-c2ccc(-[n+]3cc([O-])on3)cc2)no1	22.6	3.0	-29.6	8.2	10.5	56.7*
Cc1ccc(-n2c(C)cc(-c3csc(N)n3)c2C)cc1	9.3	-6.0	-27.4	4.1	10.9	29.0
COc1cc(NC(=O)COc2ccccc2[N+](=O)[O-])ccc1NC(=O)c1cccs1	.	-2.0	16.4	.	.	57.0*
CSC1=NSC2=NC(=O)/C(=C/c3coc4ccc(O)cc4c3=O)C(=N)N12	31.6	6.0	-52.3	-50.1	51.7*	61.6*
Cc1ccc(OCC(=O)NCc2cccs2)c([N+](=O)[O-])n1	-2.7	4.0	-10.8	-0.2	2.9	4.0
Cc1cc(C)c(C(N)=O)c(SCC(=O)c2cc(C)n(-c3cc(C)on3)c2C)n1	.	.	.	4.7	.	.
Cc1cc(NC(=O)CSc2nc(-c3ccccc3)cs2)no1	4.2	-1.0	3.4	-6.9	2.2	-3.5
Cc1nc2ccccc2n1CSc1ccccc1	3.6	42.0*	-5.6	3.9	1.9	7.6
CN(CC(=O)Nc1ccc(Cl)c(C(F)(F)F)c1)C(=O)c1cn2ccccc2n1	-17.0	.	.	3.2	-13.2	.
O=C(Nc1ccccc1)Nc1ccc2snnc2c1	3.5	-4.0	-7.6	2.4	-4.7	14.8
COc1cccc(C(=O)NN2CC(O)=C(c3nc(C)cs3)C2=N)c1	-3.0	.	-33.6	6.2	-3.1	-5.8
COc1ccc(Cn2c(=O)[nH]c3cc(C(=O)NCc4ccc5c(c4)OCO5)ccc3c2=O)cc1	-3.7	2.0	56.3*	16.0	-7.8	8.7
O=C(NCc1ccccc1)C(=O)NCC1CCCN1S(=O)(=O)c1cccs1 (configuration not stated)	-11.8	.	.	-3.3	0.7	.
CCCc1n(CC)c2ccccc2[n+]1CC(O)COC1CCCCC1 (configuration not stated)	-17.4	4.0	8.8	6.6	-7.9	27.4
